Screening data: PubChem BioAssay, National Center for Advancing Translational Sciences (NCATS)
Rows were chosen to be rich in hits. Some 3.3% of all compounds tested hit in one or more screens of this group.
Pol III holo inh: inhibitors of bacterial DNA polymerase III holoenzyme. reconstituted DNA polymerase III holoenzyme replication, biochemical. Potency, µM (series often up to 57.1 µM). actives 0.25% (n = 71,000). AID 603
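Reconstituted *E. coli* holoenzyme (0.35 nM Pol III, 1 nM beta, 154 nM SSB, 2 nM primase) was preincubated with compound for 15 min at RT. Synthesis on 1.4 nM ssM13Gori ran 35 min, then was stopped with PicoGreen/EDTA and read as dsDNA fluorescence.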
Tau filament bind: tau filament binding; AID 596; recombinant tau filaments, thioflavin S fluorescence, 15 h; filaments grown with octadecylsulfate alongside compound; P10636; actives 2% (n = 71,000); Potency, µM (titrated, usually from 57.1 µM);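 also: actives lower thioflavin S fluorescence by blocking filaments or displacing dye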
Target sequence (P10636 whole entry, looked up): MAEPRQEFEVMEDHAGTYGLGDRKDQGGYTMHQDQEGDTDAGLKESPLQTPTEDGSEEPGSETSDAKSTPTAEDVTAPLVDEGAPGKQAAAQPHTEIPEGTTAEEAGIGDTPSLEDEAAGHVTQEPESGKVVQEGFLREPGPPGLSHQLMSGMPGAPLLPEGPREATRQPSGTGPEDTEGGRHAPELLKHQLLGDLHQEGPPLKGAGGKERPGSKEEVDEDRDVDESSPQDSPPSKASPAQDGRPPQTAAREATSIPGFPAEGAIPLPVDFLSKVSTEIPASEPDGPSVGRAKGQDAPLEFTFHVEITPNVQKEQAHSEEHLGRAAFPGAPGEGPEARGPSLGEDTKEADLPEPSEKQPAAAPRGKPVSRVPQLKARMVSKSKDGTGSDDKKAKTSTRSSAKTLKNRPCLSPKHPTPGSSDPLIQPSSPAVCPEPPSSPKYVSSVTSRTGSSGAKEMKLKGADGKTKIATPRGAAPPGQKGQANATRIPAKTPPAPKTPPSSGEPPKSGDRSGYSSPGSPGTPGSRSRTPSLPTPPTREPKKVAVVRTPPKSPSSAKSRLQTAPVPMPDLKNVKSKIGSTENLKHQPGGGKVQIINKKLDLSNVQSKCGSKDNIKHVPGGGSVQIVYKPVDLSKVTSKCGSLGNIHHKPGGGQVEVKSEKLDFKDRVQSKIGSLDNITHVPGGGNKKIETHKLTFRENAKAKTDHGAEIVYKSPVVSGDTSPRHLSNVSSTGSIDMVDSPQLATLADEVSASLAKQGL
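Read-out: ThS fluorescence, 450 nm excitation/510 nm emission; lower signal marks blocked filament formation or displaced dye. Tau at 1 uM with 30 uM ODS, 10 uM ThS, 5 mM DTT, 100 mM NaCl, 10 mM HEPES pH 7.4; 15 h, 37 C.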
Hsp90 Hop PPI: changes Hsp90-Hop TPR2A binding signal, up or down; AlphaScreen TPR2A-His6 binding biotin-Hsp90 C-terminal peptide; Potency, µM (titrated, usually from 57 µM); actives 0.44% (n = 71,000); active = well fitted curve in either direction with a large enough effect; inconclusive = small, poorly fitted or top-dose-only effect, or another doubt
TsaE inh: displaces an ADP probe from E. coli YjeE (TsaE); P0AF67; Potency, µM; actives 0.05% (n = 71,000); purified YjeE enzyme, qHTS inhibition assay
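Purified YjeE (10 uM) with BODIPY Texas Red-labeled ADP probe (2 uM); compounds pin-transferred, 15 min at room temperature. Binding inhibition read as decreased fluorescence polarization; ADP titration as control.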
ALOX15 inhib: blocks human 15-lipoxygenase activity | purified 15hLO-1, xylenol orange hydroperoxide absorbance | actives 1.4% (n = 74,000) | Potency, µM (top dose mostly 57.1 µM), most hits filed as inhibitors; also: nearly all actives have a fitted effect of over 55% in size
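Hydroperoxide formed from arachidonic acid (50 uM) by purified human 15hLO-1 (40 nM) oxidizes ferrous iron, and the ferric-xylenol orange complex is read at 573 versus 405 nm. Compounds were preincubated 15 min; reaction ran 6 min at room temperature.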
Numbers stand for hits; - = inactive; ? = inconclusive; . = not tested or not shown; ! = not active in a repeat; [ ] = another dose, or the depositor's remark. Unless noted, calls follow the shape of the dose curve; as a rule, active = well fitted curve in the direction sought with a large enough effect; inconclusive = small, poorly fitted or top-dose-only effect, or another doubt; inactive = no such curve, though single readings can be large; an effect the other way counts as inactive or inconclusive.

SMILES | Pol III holo inh | Tau filament bind | Hsp90 Hop PPI | TsaE inh | ALOX15 inhib
C[C@H]1[C@H](C)CC[C@]2(C(=O)O)CC[C@]3(C)C(=CC[C@@H]4[C@]5(C)C[C@H](O)[C@@H](O)[C@@](C)(CO)[C@@H]5[C@H](O)C[C@@]43C)[C@H]12 | -[11.4 µM] | -[11.4 µM] | -[11 µM] | - | -[11.4 µM]
CC[C@@H]1OC(=O)[C@@H](C)[C@H](O[C@@H]2C[C@@](C)(OC)[C@@H](O)[C@H](C)O2)[C@H](C)[C@H](O[C@@H]2O[C@@H](C)C[C@@H](N(C)C)[C@H]2O)[C@@](C)(O)C[C@H](C)C(=O)[C@@H](C)[C@H](O)[C@@]1(C)O | - | ? | - | - | .
CCn1c2c(c3cc(Cl)ccc31)CCCC2=O | - | - | - | - | -
C=CCn1c(=O)/c(=C/c2ccc(C)o2)s/c1=C(/C#N)C(=O)c1ccccc1 | - | - | ? | - | 15.8µM
COC(=O)c1ccc(C(=O)Nc2ccc(N)cc2N)cc1 | - | 12.6µM | - | - | -
C=CC1=C(C)C2=Cc3c(C=C)c(C)c4[n]3[Sn+2][n]3c(c(C)c(CCC(=O)O)c3=CC3=NC(=C4)C(C)=C3CCC(=O)O)=CC1=N2 | 39.8µM | ? | 31.6µM | 79.4µM | ?
CC1=C(/C=C/C(C)=C/C=C/C(C)=C/CO)C(C)(C)CCC1 | - | 31.6µM | - | - | ?
CS(=O)(=O)Nc1cccc(-c2nc(-n3ccnc3)c3ccccc3n2)c1 | - | - | - | - | -
N#Cc1cccc(-c2nccc(-n3ccnc3)n2)c1 | - | - | - | - | 10µM
Cc1ccccc1-c1nccc(-n2ccnc2)n1 | - | - | - | - | ?
CC1=C(\C=C/C(C)=C/C=C\C(C)=C\CO)C(C)(C)CCC1 | - | ? | - | - | .
CCCNC(=O)c1cc(-c2ccc(O)cc2)on1 | - | - | - | - | -
ICCc1ccccc1 | - | - | ? | - | 12.6µM
CCn1c(C)cc(=S)c2ccccc21 | - | 5.01µM | - | - | -
CCn1c2ccccc2c2cc(N)ccc21 | - | 3.16µM | - | - | -
Cc1ccccc1-n1c(SC/C(O)=C(\C#N)c2nc3ccccc3[nH]2)nnc1-c1ccncc1 | - | - | - | - | ?
Cc1cc(C)n2c(SC/C(O)=C(\C#N)c3nc4ccccc4[nH]3)nnc2n1 | - | 10µM | - | - | -
CCN(CC)CCCCNC(=O)c1ccc(Cc2nc3ccccc3[nH]2)cc1 | . | . | . | . | -
N[C@H](CS(=O)O)C(=O)O | - | - | - | - | .
CNc1nc2c(c(=O)n(C)c(=O)n2C)n1Cc1ccccc1 | - | - | - | - | -
CCCc1ncc(C(=O)c2ccc(OC)cc2)n1C | - | - | - | - | 10µM
CC(=O)Nc1nc(-c2ccccc2)nc(-c2ccccc2OC(C)=O)n1 | - | 1.26µM | - | - | 15.8µM
CNc1ccccc1 | - | - | - | - | -
COC(=O)C1=C(C)NC(=O)CC1c1ccccc1F (stereo not drawn) | - | - | - | - | -
CCNC(=O)[C@@H]1O[C@@H](n2cnc3c(N)nc(NCCc4ccc(CCC(=O)O)cc4)nc32)[C@H](O)[C@@H]1O | - | - | ? | - | -
SMILES | Pol III holo inh | Tau filament bind | Hsp90 Hop PPI | TsaE inh | ALOX15 inhib
C/C(=N\O)c1ccc(N2C(=O)C3CC=C(Cl)CC3C2=O)cc1 (stereo not drawn) | -[11.4 µM] | 3.16µM | -[11 µM] | - | -[11.4 µM]
O=S(=O)(/C=C/c1ccccc1)Nc1ccc(N2CCOCC2)cc1 | - | 25.1µM | - | - | ?
CC(=O)OCC(=O)[C@@]1(O)CC[C@@H]2[C@@H]3CCC4=CC(=O)CC[C@@]4(C)[C@H]3C(=O)C[C@]21C | - | - | - | - | .
COc1ccc(OC)c(NC(=O)C2CCC(CNc3c(N4CCC(C)CC4)c(=O)c3=O)CC2)c1 (stereo not drawn) | - | 3.16µM | - | - | -
CC1Cc2ccccc2N1C(=O)c1cnsn1 (stereo not drawn) | - | - | ? | - | 3.98µM
CS(=O)(=O)c1sc2nc(-c3cccs3)cc(-c3ccccc3)c2c1N | - | 7.94µM | ? | - | ?
COc1ccc2nc(NC(=O)C3CCCN(S(=O)(=O)c4cccc5nonc45)C3)sc2c1 (stereo not drawn) | - | 10µM | - | - | ?
CN(C)c1ccc(C(=S)N2CCN(c3ccccc3)CC2)cc1 | - | - | - | - | -
COC(=O)C1=C(C)N(Cc2ccccc2)C2=C(C(C)=O)C(c3ccccc3)[C@@](O)(C(=O)OC)C(=O)N2C1c1ccccc1 (stereo partly drawn) | . | . | . | . | -[11.4 µM]
NC[C@@H]1O[C@@H](O[C@H]2[C@@H](O)[C@H](O[C@@H]3[C@H](O)[C@H](N)C[C@H](N)[C@H]3O[C@@H]3O[C@@H](CO)[C@H](O)[C@H](O)[C@@H]3N)O[C@H]2CO)[C@H](N)[C@H](O)[C@@H]1O | - | - | - | - | -
OC1CN=C2CCCc3c2n(c2ccc(Cl)cc32)C1 (stereo not drawn) | - | 7.94µM | - | - | ?
Cc1ccc(N2CCN(C(=S)c3ccc(N(C)C)cc3)CC2)cc1 | - | 12.6µM | ? | - | ?
COc1ccccc1NC(=O)c1ccc(N)cc1 | - | - | - | - | -
CC1=C(/C=C/C(C)=C/C=C/C(C)=C\C=O)C(C)(C)CCC1 | - | 6.31µM | - | - | -
CCOC(=O)c1cnc(-n2nc(C)cc2C)nc1Nc1ccc2c(c1)OCO2 | - | - | - | - | -
CC(=O)c1sc2nc(-c3cccs3)cc(C(F)(F)F)c2c1N | - | - | - | - | -
CSC(N)=NCCC[C@@H](N)C(=O)O | - | - | - | - | -
Cc1nc2cnc(N3CCOCC3)nc2n(CCc2ccccc2)c1=O | - | - | - | - | -
CC(C)OC(=O)c1ccc(N2C(=O)C3CC=CCC3C2=O)cc1 (stereo not drawn) | - | - | - | - | -
Cn1c(=O)c2c(nc(NC(Cc3ccccc3)C(=O)O)n2Cc2ccccc2)n(C)c1=O (stereo not drawn) | - | - | - | - | 25.1µM
CNc1ccc(O)cc1 | - | 20µM | - | - | ?
C[C@@](N)(Cc1ccc(O)c(O)c1)C(=O)O | 12.6µM! | - | ? | - | ?
COc1ccc(C(c2nnnn2Cc2ccc(F)cc2)N2CCN(c3ccc(OC)cc3)CC2)cc1 (stereo not drawn) | - | 10µM | ? | - | -
CCOC(=O)c1cnc(-n2nc(C)cc2C)nc1Nc1ccc(N(C)C)cc1 | - | 12.6µM | - | - | -
COC(=O)C1=C(C)NC(C)=C(C(=O)OC)C1c1ccc(N(C)C)cc1 | - | - | - | - | -
CCCCn1c(SCC(=O)NC(=O)NCc2ccco2)nc2cc(S(N)(=O)=O)ccc21 | - | - | - | - | 10µM
CCN(CC)c1nc2cc(OC)ccc2cc1C#N | - | - | 25.1µM | - | -
N#Cc1c2c(c(NCc3ccco3)n3c1nc1ccccc13)CCC2 | - | - | ? | - | 5.01µM
Nc1nc(SCC(=O)c2ccc(Br)cc2)c2[nH]cnc2n1 | -[11.4 µM] | -[11.4 µM] | -[11 µM] | - | -[11.4 µM]
O=c1n(Cc2cc3c(cc2Cl)OCO3)c(=O)n2n1CC[C@H]1/C(=N\OCc3ccccc3)[C@H]3O[C@@H]3[C@@H](O)[C@@H]12 | . | . | . | . | -[11.4 µM]
